In PubChem BioAssay AID1422 (Emory University Molecular Libraries Screening Center, 2008):
Hit rate of the full screen: of about 260,000 compounds, about 1,300 (0.5%) were called active. Shown is part of a subset that was picked to be rich in actives. Unmarked numbers belong to inactive results.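 How the source made its calls: active means percent inhibition above 40 after rounding to a whole number; inactive means the rest.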

These compounds were tested against Prostaglandin E2 receptor EP2 subtype (Homo sapiens) (UniProt P43116) (assay: blockers of PGE2-driven EP2 cAMP signalling – TR-FRET cAMP, C6 glioma cells, primary screen (AID 1422;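 further: rat C6 glioma host cells with rolipram phosphodiesterase inhibitor present; the protocol text gives 20 µM as final concentration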)). Conditions: C6 glioma cells expressing human EP2, cAMP TR-FRET, at 25 µM, stronger effect = higher value; cells stimulated with saturating PGE2 unless noted.
Sequence of Prostaglandin E2 receptor EP2 subtype (Homo sapiens) (P43116 whole entry, looked up): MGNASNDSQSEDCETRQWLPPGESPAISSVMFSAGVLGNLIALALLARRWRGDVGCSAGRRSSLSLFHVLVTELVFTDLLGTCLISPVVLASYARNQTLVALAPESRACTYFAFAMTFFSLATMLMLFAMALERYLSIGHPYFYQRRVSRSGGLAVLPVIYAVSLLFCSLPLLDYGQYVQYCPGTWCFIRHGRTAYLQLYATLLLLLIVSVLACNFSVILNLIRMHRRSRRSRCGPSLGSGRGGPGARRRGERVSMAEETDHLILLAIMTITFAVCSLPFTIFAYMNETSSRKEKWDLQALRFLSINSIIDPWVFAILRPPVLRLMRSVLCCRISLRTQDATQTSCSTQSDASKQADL

| SMILES | inhibition |
| --- | --- |
| CC(=O)O[C@H]1CC[C@@]2(C)C(=CCC3C2CC[C@]2(C)C(=O)CCC32)C1 (stereo not given in full) | 13.5% [setting not given] |
| CCn1cc(C(=O)c2ccco2)c2ccccc21 | 1.27% |
| c1ccc2[nH]c(C3CCNCC3)nc2c1 | 6.74% |
| COc1ccccc1CN(CCN(C)C)C(=O)Cc1nn(C)c(=O)c2ccccc12 | 8.64% |
| Cc1ccc(C(C)N2CCNCC2)c(C)c1 (stereo not given) | 5.45% |
| C=CCc1cc(CN2C3CCC2CC(O)(c2nccn2C)C3)cc(OC)c1O (stereo not given) | 10.4% |
| Cc1nc(-c2ccc(F)cc2)c(CC(=O)N(CCN(C)C)C2CCCCC2)s1 | 2.82% |
| CC(=O)O[C@H]1CC[C@@]2(C)[C@@H](CC[C@H]3[C@H]2CC(=O)[C@]2(C)[C@@H]3C[C@@H](N3CC3)[C@H]2C(C)=O)C1 | 44% (active) |
| CC[C@@](O)(C(=O)O)c1cc2n(c(=O)c1CO)Cc1cc3ccccc3nc1-2 | 47.7% (active) |
| Fc1ccc2c(c1)nnn2C1CCN(Cc2nnnn2C2CCCC2)CC1 | 8.46% |
| COc1cc(CN2C3CCC2CC(O)(c2ccccc2F)C3)ccc1OC(C)C (stereo not given) | 6.07% |
| O=C1C[C@@H]2OCC=C3CN4CC[C@]56c7ccccc7N1[C@H]5[C@H]2[C@H]3C[C@H]46 (tested in a mixture with another compound) | 43.4% (active) |
| COc1cc([C@@H]2c3cc4c(cc3[C@H](OC(C)=O)[C@H]3COC(=O)[C@H]23)OCO4)cc(OC)c1OC | 14.4% |
| C=C1C2CC[C@@]3(C)[C@H](c4ccoc4)OC(=O)C[C@]13O[C@H]1CC(=O)C(C)(C)[C@H](C(OC(C)=O)C(=O)OC)[C@@]21C (stereo not given in full) | 14.4% |
| COc1ccc(C2=NCC(=O)N(Cc3cccnc3)c3sc4c(c32)CCCC4)cc1 | 7.58% |
